Measured values: PubChem BioAssay (NCI)
Compounds without any hit were thinned out: in the full panel of roughly 83,000, 20% have a hit.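 Note: values are percent growth. 100 is the growth of untreated cells, values between 100 and 0 indicate rising inhibition; between -100 and 0 indicates cell death.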

Columns and labels:
Assay in all cases: NCI-60 one-dose screen, 48 h (100 = growth as untreated, 0 = no growth, -100 = all killed)
Conditions in all cases: 10 µM unless noted; active = growth percent below 10; inactive = the rest
SR leukemia = test system: SR leukemia
RPMI-8226 leukemia = test system: RPMI-8226 leukemia
OVCAR-8 ovarian = test system: OVCAR-8 ovarian
OVCAR-5 ovarian = test system: OVCAR-5 ovarian
OVCAR-4 ovarian = test system: OVCAR-4 ovarian
SK-OV-3 ovarian = test system: SK-OV-3 ovarian
IGROV1 ovarian = test system: IGROV1 ovarian
OVCAR-3 ovarian = test system: OVCAR-3 ovarian
HS 578T breast = test system: HS 578T breast
NCI/ADR-RES ovarian = test system: NCI/ADR-RES ovarian
T-47D breast = test system: T-47D breast
BT-549 breast = test system: BT-549 breast
MDA-MB-435 melanoma = test system: MDA-MB-435 melanoma
SW-620 colon = test system: SW-620 colon
MCF7 breast = test system: MCF7 breast
HCT-116 colon = test system: HCT-116 colon
HCC-2998 colon = test system: HCC-2998 colon
KM12 colon = test system: KM12 colon

Measured: growth

CC1(C)CC(=O)C2=C(C1)N(c1ccc(OC(F)(F)F)cc1)C(N)=C(C#N)C2c1ccc(Br)cc1F (configuration not stated)
inactive: SR leukemia 76% | RPMI-8226 leukemia 100% | OVCAR-8 ovarian 35.8% | OVCAR-5 ovarian 87.2% | OVCAR-4 ovarian 54.9% | SK-OV-3 ovarian 61.2% | IGROV1 ovarian 63.2% | OVCAR-3 ovarian 58% | HS 578T breast 23.7% | NCI/ADR-RES ovarian 35.3% | T-47D breast 78.9% | BT-549 breast 69.1% | MDA-MB-435 melanoma 93.1% | SW-620 colon 69.9% | MCF7 breast 83.3% | HCT-116 colon 46.7% | HCC-2998 colon 88.4% | KM12 colon 89.5%

O=C(CSc1oc(-c2ccccc2)nc1S(=O)(=O)c1ccccc1)Nc1ccc(F)cc1
inactive: SR leukemia 83.8% | RPMI-8226 leukemia 55.7% | OVCAR-8 ovarian 88.7% | OVCAR-5 ovarian 87.5% | OVCAR-4 ovarian 67.4% | SK-OV-3 ovarian 95.8% | IGROV1 ovarian 88.9% | OVCAR-3 ovarian 85.7% | HS 578T breast 97.9% | NCI/ADR-RES ovarian 75.3% | T-47D breast 69.8% | BT-549 breast 78.4% | MDA-MB-435 melanoma 94.8% | SW-620 colon 96.5% | MCF7 breast 92.6% | HCT-116 colon 52.6% | HCC-2998 colon 104% | KM12 colon 86.6%

O=c1[nH]c(-c2ccccc2)nc2sc3cc(O)ccc3c12
inactive: SR leukemia 54.2% | RPMI-8226 leukemia 82.3% | OVCAR-8 ovarian 100% | OVCAR-5 ovarian 115% | OVCAR-4 ovarian 80% | SK-OV-3 ovarian 97.9% | IGROV1 ovarian 74.1% | OVCAR-3 ovarian 93.4% | HS 578T breast 89% | NCI/ADR-RES ovarian 95.5% | T-47D breast 93% | BT-549 breast 82.3% | MDA-MB-435 melanoma 85.9% | SW-620 colon 101% | MCF7 breast 73.8% | HCT-116 colon 92.5% | HCC-2998 colon 95.9% | KM12 colon 87.6%

N#CC1=C(c2ccccc2)Nc2c(c(-c3ccc(Cl)cc3)nn2-c2ccccc2)C12C(=O)Nc1ccc(Cl)cc12 (configuration not stated)
inactive: SR leukemia 53.9% | RPMI-8226 leukemia 47.4% | OVCAR-8 ovarian 84% | OVCAR-5 ovarian 82.6% | OVCAR-4 ovarian 87.8% | SK-OV-3 ovarian 90.8% | IGROV1 ovarian 57.1% | OVCAR-3 ovarian 88.1% | HS 578T breast 62.2% | NCI/ADR-RES ovarian 87.8% | T-47D breast 55.8% | BT-549 breast 76.2% | MDA-MB-435 melanoma 45.3% | SW-620 colon 85.9% | MCF7 breast 54.9% | HCT-116 colon 65.5% | HCC-2998 colon 90.6% | KM12 colon 83%
